# The supplement of paper PMC11417369
# ± gives the standard deviation of the averaged measurements. Whole data set: some 25,000 sequences, median “ln(normalized median fluorescence intensity)” near 8.9, cut for the highest 2% near 10. The full list was thinned out, with the highest values kept by preference.
# Tested on: PfAP2-LT AP2 domain (GST-tagged)
# Assay: gcPBM binding intensity (ln(normalized median fluorescence intensity)); higher = stronger DNA binding
# In short: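 Probes on an Agilent 4 × 180k array were primer-extended, double-stranded and 36 bp long, taken from intergenic genomic regions, with negative controls added. GST-tagged P. falciparum DNA-binding domains from E. coli, about 25 μg on average, were applied to the array for 1 h in 1× PBS containing 1% milk, 0.2 mg/ml BSA, 0.5% salmon testes DNA and 0.03% Triton X-100. Binding intensity, obtained after Alexa488 anti-GST antibody detection and a 488 nm scan, is the highest Masliner-normalised natural-log median intensity across replicate spots of either probe orientation.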
row,Sequence,gcPBM binding intensity (ln)
1,TTAAATGGAAAAATATGTACATATATATATATATTT [XGTACX_site2286],8.84 ± 0.35
2,AAAAAAAAAAGAAACACACACATATATATATATAAT [CACACA_site5052],9.44 ± 0.35
3,AACACAAGAACAGAACGTACACACACATATATATAT [XGTACX_site7347],9.84 ± 0.13
4,ATATGTTCTACAAAAAAGATGTCGATTTATTTTCTT [CACACA_negctrl_site1179],8.56 ± 0.49
5,TTTTTTCTTTTATGTGAAATGTAATATTGTTATATA [GTGCAC_negctrl_site715],8.51 ± 0.52
6,AAATAAATATATATATGTACATACAAATACACGGTA [XGTACX_site8510],9.09 ± 0.4
7,ACATACATACCCCCACGTACGTACCGAAACACCACC [XGTACX_site1982],9.74 ± 0.028
8,ACATTATATTTGGACTGTACTAATATATTGTTATAT [XGTACX_site5573],8.91 ± 0.42
9,ATGTAATATTTACAACGTACAAATTATAAACATATT [XGTACX_site603],8.88 ± 0.35
10,AAAAAAAAATTAAAAACACACATATAAATAAATATA [CACACA_site6845],8.76 ± 0.54
11,TATATATTCATATGTTGTACATAAATACAAATAAGA [XGTACX_site5602],8.69 ± 0.44
12,AAAAAAAAAAAACACACACACACATACAAAATATAT [CACACA_site1448],10.04 ± 0.071
13,TAATAAAATATGTACACACATACACCCATATATATA [CACACA_site1220],9.21 ± 0.35
14,AAAAAATAATAATAAAATGAATAGATATGTATTTAT [TGCATGCA_negctrl_site210],8.63 ± 0.52
15,TGTACAAATATGTACACACACACATATATATATATA [CACACA_site584],9.88 ± 0.085
16,TTTTTTTTTTTTTGTGCATGTAGATTTATTGTTATA [TGCATGCA_site582],8.79 ± 0.39
17,AGATAAAAAAAGTACACACACACATATATATATATA [CACACA_site3072],10.02 ± 0.014
18,AAAAATTTGGCATACACACACACACCGACACAGACA [CACACA_site4489],10 ± 0.23
19,AAAAAAAACAGACACACACACACATATACATACATA [CACACA_site2665],10.3 ± 0.17
20,ATATATAATATATATGCATGTGACATTAATAATATA [TGCATGCA_site880],8.81 ± 0.4
21,TGAATGTAAGAAAATACACACTAGTATAGTAACACC [CACACA_site5131],9.24 ± 0.38
22,CACACCCACCAACACACACACAAAAAAAAAAAGAAA [CACACA_site500],9.56 ± 0.47
23,TAAAAAAAAAAAAAAACACACATATAAATATATATA [CACACA_site1243],8.56 ± 0.52
24,TATATATATATATGTACACACACACCGATAAATAAA [CACACA_site8041],9.69 ± 0.15
25,TTTTGGTGGGTTACAAGTACTCAAAATGGATTGTTA [XGTACX_site1951],8.56 ± 0.38
